Assay results from PubChem BioAssay AID1159580 (chemical genetic matrix, 2015).
Values joined by “and” are separate entries in the source; they are usually repeats but may differ in a detail not shown here. Equal values may be shown once. Screen size: about 5,500 compounds; about 2,000 (36%) were called active. Not shown: some 18% with an inconclusive outcome. Rule as the data show it: active = normalized growth mostly below about 0.91 (no sharp cut-off); inconclusive = no clear call, values can overlap the other calls; inactive = mostly above about 0.92. The list shows a part of the results.

Assay: chemical genetic growth profiling, strain panel (AID 1159580);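 also: tested at 20 µM; growth read once vehicle control cultures reached saturation at 30 °C; 1 = growth at the plate median or of vehicle wells; lower values mean less growth of the strain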
Conditions: S. cerevisiae deletion strains, growth OD

Measured: normalized growth

Nc1ccc(S(=O)(=O)Nc2ccccn2)cc1
inactive: locus YAL013W, strain DEP1, hits give low values 1.02 | locus YAL021C, strain ccr4, hits give low values 1 | locus YAL026C, strain drs2, hits give low values 1.01 | locus YAL030W, strain snc1, hits give low values 1.01 | locus YBL061C, strain skt5, hits give low values 1.01 | locus YBR009C, strain hhf1, hits give low values 0.983 | locus YBR021W, strain FUR4, hits give low values 1.04 | locus YBR023C, strain chs3, hits give low values 1.01 | locus YBR171W, strain sec66, hits give low values 1.01 | locus YBR229C, strain ROT2, hits give low values 1.01 | locus YBR231C, strain swc5, hits give low values 1.03 | locus YBR279W, strain paf1, hits give low values 1.01 | locus YCL011C, strain gbp2, hits give low values 0.99 | locus YCL016C, strain dcc1, hits give low values 1 | locus YCL029C, strain bik1, hits give low values 1 | locus YCL069W, strain vba3, hits give low values 1 | locus YCR088W, strain abp1, hits give low values 1 | locus YDL005C, strain med2, hits give low values 1.02 | locus YDL035C, strain GPR1, hits give low values 1.01 | locus YDL040C, strain nat1, hits give low values 1.01 | locus YDL074C, strain BRE1, hits give low values 1.02 | locus YDL101C, strain DUN1, hits give low values 1 | locus YDL134C, strain PPH21, hits give low values 1.01 | locus YDL185W, strain tfp1, hits give low values 0.982 | locus YDL192W, strain arf1, hits give low values 0.996 | locus YDR001C, strain nth1, hits give low values 1.01 | locus YDR069C, strain doa4, hits give low values 1.02 | locus YDR101C, strain arx1, hits give low values 0.987 | locus YDR137W, strain rgp1, hits give low values 1.01 | locus YDR159W, strain sac3, hits give low values 0.986 | locus YDR162C, strain NBP2, hits give low values 1 | locus YDR195W, strain ref2 1.04 | locus YDR297W, strain sur2, hits give low values 1.01 | locus YDR318W, strain mcm21, hits give low values 0.988 | locus YDR334W, strain swr1, hits give low values 1.01 | locus YDR335W, strain msn5, hits give low values 1.01 | locus YDR388W, hits give low values 0.988 | locus YDR392W, strain spt3, hits give low values 0.951 | locus YDR502C, strain sam2, hits give low values 0.996 | locus YEL003W, strain gim4, hits give low values 1.02 | locus YEL037C, strain rad23, hits give low values 1.01 | locus YEL061C, strain CIN8 (second series), hits give low values 1.01 | locus YEL061C, strain CIN8, hits give low values 1.01 | locus YER015W, strain faa2, hits give low values 1.02 | locus YER016W, strain bim1, hits give low values 0.996 | locus YER110C, hits give low values 0.993 | locus YER111C, strain swi4, hits give low values 1.01 | locus YER155C, strain BEM2 (second series), hits give low values 1.01 | locus YER155C, strain BEM2, hits give low values 1.01 | locus YER167W, strain BCK2, hits give low values 1 | locus YFR010W, strain ubp6, hits give low values 1.02 | locus YGL078C, strain dbp3, hits give low values 1 | locus YGL086W, strain mad1, hits give low values 1 | locus YGL167C, strain pmr1, hits give low values 1.02 | locus YGL173C, strain kem1, hits give low values 1.02 | locus YGL227W, strain vid30, hits give low values 1.02 | locus YGL240W, strain doc1, hits give low values 1.02 | locus YGL248W, strain PDE1, hits give low values 1.02 | locus YGL253W, strain hxk2, hits give low values 0.999 | locus YGR135W, strain pre9, hits give low values 1.01 | locus YGR229C, strain SMI1, hits give low values 1.02 | locus YGR252W, strain gcn5, hits give low values 1.03 | locus YHR013C, strain ard1, hits give low values 1.01 | locus YHR027C, strain rpn1, hits give low values 1.01 | locus YHR030C, strain SLT2, hits give low values 1.01 and 0.97 | locus YHR079C, strain IRE1 (second series), hits give low values 0.992 | locus YHR079C, strain IRE1, hits give low values 0.985 | locus YHR094C, strain hxt1, hits give low values 0.99 | locus YHR129C, strain ARP1, hits give low values 1.02 | locus YHR142W, strain chs7, hits give low values 0.98 | locus YHR200W, strain rpn10, hits give low values 0.986 | locus YIL066C, strain RNR3, hits give low values 1.01 | locus YIL073C, strain SPO22, hits give low values 0.989 | locus YIL125W, strain kgd1, hits give low values 0.983 | locus YIR030C, strain dcg1, hits give low values 0.996 | locus YJL092W, strain hpr5, hits give low values 1.02 | locus YJL095W, strain BCK1 (second series), hits give low values 1.01 | locus YJL095W, strain BCK1, hits give low values 1.02 and 0.979 | locus YJL115W, strain asf1, hits give low values 1.01 | locus YJL129C, strain trk1, hits give low values 1.02 | locus YJL134W, strain LCB3, hits give low values 1 | locus YJL154C, strain vps35, hits give low values 1.02 | locus YJL164C, strain tpk1, hits give low values 0.972 | locus YJL166W, strain qcr8, hits give low values 1.02 | locus YJL168C, strain set2, hits give low values 0.99 | locus YJL187C, strain SWE1 (second series), hits give low values 1.01 | locus YJR043C, strain POL32, hits give low values 1 | locus YJR066W, strain TOR1, hits give low values 0.928
